Results filed as inconclusive are left out. Calls of active or inactive are those of the source. The call rests on the fitted dose curve; in most records, active means well fitted inhibition curve with a large enough effect; inconclusive means small, poorly fitted or top-dose-only effect; inactive means no such curve, though single readings can be large or run the other way.
Target: Cruzipain (Trypanosoma cruzi) (UniProt P25779)
Experiment: Confirmation qHTS Assay for Inhibitors of Cruzain; further: nearly all actives have a fitted effect of over 40% in size;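 on Activity change, negative = inhibition: plate controls were uninhibited enzyme control for no effect and buffer wells lacking enzyme for full effect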
Conditions: purified cruzain, Z-FR-AMC fluorescence, 0.01% Triton
Summary of the method: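 Reaction progress from the 60 s rise in AMC fluorescence (ex 360, em 450 nm) after adding 2 uM Z-FR-AMC. Before this, 1.5 nM cruzain sat 15 min at room temperature with compound in pH 5.5 acetate buffer with 5 mM DTT and 0.01% Triton X-100.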
Potency means the concentration at half of the fitted maximal effect.

Sequence of Cruzipain (Trypanosoma cruzi) (P25779 123-467 limits assumed): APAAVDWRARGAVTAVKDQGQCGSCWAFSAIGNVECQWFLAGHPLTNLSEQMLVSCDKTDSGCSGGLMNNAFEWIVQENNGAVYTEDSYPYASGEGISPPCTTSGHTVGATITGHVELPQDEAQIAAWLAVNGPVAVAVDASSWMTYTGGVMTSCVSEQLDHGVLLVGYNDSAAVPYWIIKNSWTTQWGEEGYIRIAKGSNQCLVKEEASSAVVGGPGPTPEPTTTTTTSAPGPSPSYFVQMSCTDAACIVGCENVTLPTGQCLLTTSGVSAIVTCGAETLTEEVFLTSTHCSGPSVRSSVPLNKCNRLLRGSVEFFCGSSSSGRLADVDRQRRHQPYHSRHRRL

Potency, active:
O=C(CNC(=O)C1CCCCC1)OC(C(=O)Nc1cc(C(F)(F)F)ccc1Cl)c1ccccc1 (centres undefined) 5.01 µM, COc1ccccc1NC(=O)C(OC(=O)CNC(=O)c1ccccc1)c1ccccc1 (centres undefined) 10 µM, CCCn1c(SCC(=O)N2CC(=O)Nc3ccccc32)nc2ccccc21 28.2 µM, COc1ccc(OC)c(C(=O)COC(=O)CNC(=O)C2CCCCC2)c1 7.08 µM, N#Cc1nc(Nc2cccc([N+](=O)[O-])c2)nc(NC2CCCC2)n1 0.0631 µM, C=CC(C)(C)c1[nH]c2ccccc2c1C1=C(O)C(=O)C(c2c[nH]c3c(CC=C(C)C)cccc23)=C(O)C1=O 25.1 µM, Cc1cccc(OCCn2c(CCNC(=O)C3CCCCC3)nc3ccccc32)c1 0.891 µM, Cc1cc(OCCCn2c(CCNC(=O)C3CCCCC3)nc3ccccc32)ccc1Cl 1.12 µM, CCOC(=O)C(C(=O)OCC)N(C#N)c1nc(SC)nc(N(C)C)n1 5.01 µM, O=C(CNC(=O)C1CCCCC1)OCC(=O)c1ccc(Br)cc1 2.24 µM, O=C(CNC(=O)C1CCCCC1)OCC(=O)c1ccccc1 6.31 µM, COc1ccc(NC(=O)C(OC(=O)CNC(=O)c2ccccc2)c2ccccc2)cc1Cl (centres undefined) 12.6 µM, CCOc1ccc(C(=O)COC(=O)CNC(=O)C2CCCCC2)cc1 3.16 µM, N#Cc1nc(N2CCCC2)nc(N(c2ccccc2)c2ccccc2)n1 1 µM, CCNc1nc(C#N)nc(N2CCOCC2)n1 10 µM, O=C(COC(=O)CNC(=O)c1ccccc1)Nc1cc(C(F)(F)F)ccc1Cl 11.2 µM, CCCN(CCC)c1nc(N)nc(C#N)n1 2.51 µM, CC[C@@H](C)[C@H](NC(=O)OC(C)(C)C)c1nnc(S(=O)(=O)Cc2cc(C)ccc2C)o1 14.1 µM, N#Cc1nc(NCC(F)F)nc(Nc2cc(F)cc(F)c2)n1 0.0251 µM, N#Cc1nc(NCCO)nc(Nc2ccccc2)n1 1.58 µM, COc1cccc(Nc2nc(C#N)nc(NC3CCCC3)n2)c1 0.199 µM, O=C1NN(c2ccc(Cl)c(Cl)c2)C(=O)/C1=C/c1cccc(OC(=O)c2cccs2)c1 35.5 µM

Activity change, negative = inhibition, inactive:
O=C(Cc1nnc(-c2cc3ccccc3[nH]2)o1)Nc1cc(C(F)(F)F)ccc1Cl -3.28%, OCCN(CCO)c1ccc(C(c2ccccc2Cl)c2ccc(N(CCO)CCO)cc2Cl)c(Cl)c1 -15.5%, CCOc1ccc(NC(=O)c2ccc(CNc3c(NC4CCCCC4)c(=O)c3=O)cc2)cc1 1.77%, O=C(NCCCc1nc2ccccc2n1CCCOc1ccccc1)C1CCCCC1 -12.3%, CN1CCN(c2ncc3ncc(=O)n(-c4ccccc4)c3n2)CC1 -20%, N#CN1CCC(NC(=O)c2ccc(C(F)(F)F)cc2)CC1 -6.84%, Cc1ccc(SCCC(=O)OCC(=O)Nc2ncc(Cl)cc2Cl)cc1 -19.6%, CC(C)(C)OC(=O)NCc1nnc(-c2nc3ccccc3[nH]2)o1 -4.26%, CCOc1ccc(CN2C(=O)c3ccccc3Sc3ccc(C(=O)NCc4ccc(C)cc4)cc32)cc1 0.925%, CCc1ccc2[nH]c(=O)c(CN(Cc3ccco3)Cc3nnnn3Cc3ccco3)cc2c1 -11.7%, Cc1ccc(C)c(CN2C(=O)c3ccccc3Sc3ccc(C(=O)NCc4ccc5c(c4)OCO5)cc32)c1 -8.53%, Cc1ccc(COc2ccc3oc(-c4ccccc4)c(C(=O)O)c3c2)cc1 -34.5%, Cc1oc(=O)c(NC(=O)c2ccc(Cl)cc2)cc1C(=O)c1ccccc1 -10.8%, O=C(NCc1ccc2c(c1)OCO2)c1ccc2c(c1)N(Cc1cccc(Cl)c1)C(=O)c1ccccc1S2 3.57%, CC(C)(C)OC(=O)Cc1nnc(C(C(=O)OCc2ccccc2)c2ccccc2)s1 (centres undefined) -12.2%, CC(C)(C)OC(=O)Cc1nnc(-c2cc3ccccc3[nH]2)s1 -10.9%, O=C(CCN1C(=O)/C(=C/C=C/c2ccccc2)SC1=S)Nc1nccs1 1.52%

Reference: PubChem BioAssay AID2158 (National Center for Advancing Translational Sciences (NCATS), 2009)
